Screening results deposited in PubChem BioAssay by National Center for Advancing Translational Sciences (NCATS).
D1 ag = agonists of human D1 dopamine receptor | P21728 | HEK293 T-REx D1 cells, calcium flux, agonist mode | activation, % at 2 µM | 1% of 360,000 active; in the data active = activation above about 30%
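Inducible HEK293 T-REx D1 cells, force-coupled to calcium signalling, were plated at 4000 cells/well with tetracycline and held overnight at 30 C. After no-wash calcium dye loading, compound-evoked calcium rise over 180 s flagged agonists.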
D3 ag = D3 dopamine receptor (human) agonism; max activation, %; 0.58% of 410,000 active; AID 652048; P35462; D3R DiscoveRx beta-arrestin cells, luminescence, 90 min; in the data active = max activation above about 30%
Target sequence (P35462 whole entry, looked up): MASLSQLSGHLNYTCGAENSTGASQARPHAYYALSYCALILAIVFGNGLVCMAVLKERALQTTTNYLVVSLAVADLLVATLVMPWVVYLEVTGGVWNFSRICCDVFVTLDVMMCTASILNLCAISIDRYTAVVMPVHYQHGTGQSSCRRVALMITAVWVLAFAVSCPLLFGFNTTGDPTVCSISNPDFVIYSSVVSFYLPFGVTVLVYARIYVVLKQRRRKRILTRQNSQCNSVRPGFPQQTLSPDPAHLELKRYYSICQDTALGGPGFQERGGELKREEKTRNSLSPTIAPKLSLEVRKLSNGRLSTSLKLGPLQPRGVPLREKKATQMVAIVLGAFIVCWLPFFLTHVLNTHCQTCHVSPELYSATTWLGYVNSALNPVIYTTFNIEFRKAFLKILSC
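Agonist-mode cell screen: cells plated at 1500/well and incubated overnight at 37 °C, then exposed to library compounds for 90 min at 37 °C. Detection reagent was added for 30–60 min at room temperature, and luminescence was read.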
D3 antag = antagonists of human D3 dopamine receptor; P35462; D3R cells, DiscoveRx beta-arrestin luminescence, antagonist mode; hits give low values; max response, negative = inhibition, %; 2.5% of 360,000 active; AID 652054; in the data active = max response below about -50%; inconclusive = no clear call, values can overlap the other calls
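Cells expressing the human receptor were seeded at 1500 cells/well, incubated overnight at 37 degrees C in 5% CO2, then exposed to library compounds with dopamine controls for 90 minutes at 37 degrees C before luminescent detection.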
D1 PAM = potentiators of human D1 dopamine receptor; HEK293 TREx D1 cells, calcium flux, dopamine EC20 potentiation; P21728; AID 504651; 0.036% of 360,000 active; potentiation, % at 10 µM; in the data active = potentiation above about 30%
D1 antagonist = blocks dopamine activation of the human D1 receptor. P21728. HEK293 TREx D1 cells, calcium flux, dopamine EC80; hits give low values. activity change, negative = inhibition, % at 10 µM. 3.2% of 360,000 active. AID 504652; in the data active = activity change below about -30%
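Compound effects on dopamine-evoked calcium signalling were measured in tetracycline-induced HEK293 Trex D1 cells. Dopamine at EC80 followed a 180 s compound pre-read, and fluorescence was tracked kinetically for 180 s more.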
Of the large screens only hits and unclear results are named; the others gave an inactive call. An excerpt weighted towards active compounds, which were near 6% of everything screened.

CC[C@@H](C(=O)[C@@H](C)[C@@H](O)[C@H](C)[C@@H]1O[C@@H]([C@@H](CC)C(=O)O)CC[C@@H]1C)[C@H]1O[C@]2(C=C[C@@H](O)[C@]3(CC[C@@](C)([C@H]4CC[C@](O)(CC)[C@H](C)O4)O3)O2)[C@H](C)C[C@@H]1C	D3 ag 249 (no result: D1 ag, D1 PAM, D1 antagonist)
CCOc1ccc(N(C)C(=O)C2CCN(S(=O)(=O)c3ccc4c(c3)CCCN4C(C)=O)CC2)cc1	none (no result: D3 antag)
CCOc1ccc(-c2cc3c(=O)n(CC(=O)Nc4cc(F)ccc4C)ccn3n2)cc1	none (no result: D3 antag)
Nc1c(C(O)(C(F)(F)F)C(F)(F)F)cc(C(O)(C(F)(F)F)C(F)(F)F)c2ccccc12	D1 ag 39.8, D3 antag -82.7
O=C(NCCCNC(=O)c1cccs1)c1cccs1	D3 antag -64
COc1ccccc1C(C)NS(=O)(=O)c1cccs1 (configuration not stated)	none (no result: D3 ag, D3 antag)
COc1cc(C(C)=O)ccc1OCC(O)CN1CCN(c2ccccn2)CC1 (configuration not stated)	D3 ag 78
CN(CC(=O)Nc1cccc(F)c1)C(=O)c1ccc(C(=O)c2ccccc2)cc1	D1 antagonist -60
COc1ccc(C)cc1NC(=O)CSc1ncc2c(n1)-c1ccc(Cl)cc1N(Cc1ccccc1)S2(=O)=O	none (no result: D3 antag)
COc1ccccc1N(CC(=O)N1CCN(Cc2ccccc2)CC1)S(=O)(=O)c1ccccc1	none (no result: D1 ag, D1 PAM, D1 antagonist)
CC1CC(C)CN(S(=O)(=O)c2ccc3c(c2)CC(C)N3C(=O)C2CCC2)C1 (configuration not stated)	none
CCOc1ccccc1NC(=O)c1cnn2c(C(F)F)cc(-c3ccccc3)nc12	none (no result: D3 antag)
Cc1ccc(S(=O)(=O)NC(C)(C)CN2CCC(Cc3ccccc3)CC2)cc1	D3 antag -59
CC(=O)Nc1ccccc1-c1nc2ccccc2n(C(C)C(=O)Nc2cc(Cl)ccc2C)c1=O (configuration not stated)	none (no result: D3 antag)
Oc1c(C(Nc2nccs2)c2ccc(C(F)(F)F)cc2)ccc2cccnc12 (configuration not stated)	D3 ag 38.7
O=C(NCCN1CCN(c2ccccc2)CC1)C1CCN(S(=O)(=O)c2cccs2)CC1	D3 ag 46
CCOc1cc2c(cc1/C=C/c1noc(C)c1[N+](=O)[O-])OC(C)C2 (configuration not stated)	D1 ag 74.1
Cc1ccc(OCC(=O)O/N=C(\N)c2ccncc2)c(C)c1	D1 antagonist -31 (no result: D1 PAM)
O=S(=O)(N/N=C\c1ccc(-c2ccccc2Cl)o1)c1ccccc1	D3 antag -52.3
CCC(=O)/C=C1/Sc2ccccc2N1CC	none
Fc1ccc(Br)cc1C1C=C(c2ccc(Br)cc2)Nc2nnnn21 (configuration not stated)	none (no result: D3 antag)
Cc1cc(O)c2c(c1)O[C@@]1(C)CC[C@H]3C(C)(C)CCCC34CO[C@@H]2[C@H]41 (some centres not stated)	none (no result: D1 ag, D3 antag, D1 PAM, D1 antagonist)
O=C1c2ccccc2C(=O)N1CCCCON1C(=O)c2ccccc2C1=O	D1 antagonist -36
CCOc1ccccc1N1CCN(Cc2cccc(OC)c2O)CC1	D3 antag -93, D1 antagonist -32
O=S(=O)(c1ccc(-c2cc(C(F)(F)F)on2)s1)N1CCN(c2ccc(F)cc2)CC1	none (no result: D3 antag)
O=C(CSc1nc2c([nH]c3ccccc32)c(=O)n1-c1ccccc1)N1CCc2ccccc21	none (no result: D3 antag)
COC(=O)c1cc2c(ccn2-c2ccc(F)cc2)n1Cc1ccc(OC)cc1	none
c1ccc(SCCOCCN2CCc3ccccc3C2)cc1	D3 antag -78, D1 antagonist -48
O=[n+]1ccn([O-])c2ccccc21	none (no result: D1 ag, D3 antag, D1 PAM, D1 antagonist)
COc1ccc2[nH]c(=O)c(CN(CCCN3CCOCC3)C(=O)NCc3ccccc3)cc2c1	D1 antagonist -37
C=CCn1cc(/C=N/Nc2nc3ccccc3[nH]2)c2ccccc21	D3 antag -69.9
CCN1CCN(c2cc(C)c3cc(NC(=O)c4cccc(Cl)c4)ccc3n2)CC1	none (no result: D3 antag)
Cc1ccc(SCc2nc(-c3ccc(C(=O)NCc4ccc(Cl)cc4)cc3)oc2C)cc1	D1 antagonist -83.7 (no result: D3 antag)
Cc1cccc(N2CCN(C(=O)CN3C(=O)COc4ccc(S(=O)(=O)N5CCCC5)cc43)CC2C)c1 (configuration not stated)	none (no result: D3 antag)
CCOCCCNC(=O)C1CCN(c2nc3ccc(C)cc3[nH]2)CC1	D1 antagonist -46 (no result: D3 antag)
Cc1cc(C(=O)N/N=C/c2c(C)[nH]c3ccccc23)n[nH]1	none
CCCCC(=O)Nc1ccc(C(=O)Nc2ccc(OC)cc2[N+](=O)[O-])cc1	D1 ag 41
Cc1cccc(NC(=O)Cn2c(=O)n(Cc3nc(-c4ccccc4)no3)c(=O)c3ccccc32)c1	none (no result: D3 antag)
COCCN(C(=O)COC(=O)c1cnc(C)cn1)c1c(N)n(Cc2ccccc2)c(=O)[nH]c1=O	D3 antag -77
COc1ccc(C(=O)Nc2cc(C(=O)c3ccccc3)c(C)oc2=O)cc1	D3 antag -61.9
Cc1ccccc1CN1CC2=C(CCN(Cc3ccccc3)C2=O)N2CCN=C12	D3 antag -81 (no result: D1 ag, D1 PAM, D1 antagonist)
CN1CCN(CC(=O)Nc2ccc(OCc3ccccc3)cc2)CC1	none (no result: D3 ag, D3 antag)
CCCCCCCC/C=C\CCCCCCCC(=O)NCc1ccc(O)c(OC)c1	none (no result: D1 ag, D3 antag, D1 PAM, D1 antagonist)
O=C(COc1cccc2ccccc12)NNC(=O)Nc1ccccc1	D3 antag inconclusive
COc1ccc(NC(=S)NCc2ccccc2Cl)c(OC)c1	D1 antagonist -33
COc1ccc(Cl)cc1C=CC=NNS(=O)(=O)c1ccc(C)cc1	D3 antag -88 (no result: D1 ag, D1 PAM, D1 antagonist)
CCn1ccc2cc(S(=O)(=O)N3CCCN(C(=O)Nc4ccccc4F)CC3)ccc21	none (no result: D3 antag)
O=C(NCc1ccc(F)cc1Cl)C1CCN(S(=O)(=O)N2CCCCC2)CC1	D1 ag 50
Cc1ccc(-c2ccc(=O)n(CC(=O)Nc3ccc(C)cc3Cl)n2)cc1	none (no result: D3 antag)
Cn1c(N)c(C(=O)COC(=O)c2ccccc2C(=O)c2ccc(Cl)c([N+](=O)[O-])c2)c(=O)n(C)c1=O	D3 antag -97 (no result: D1 ag, D1 PAM, D1 antagonist)
Cc1ccc(-c2cc(C(=O)Nc3cc(C)ccc3C)[nH]n2)c(O)c1	D1 antagonist -37
CC1Cc2cc(S(=O)(=O)NCc3ccccc3Cl)ccc2N1C(=O)C1CCC1 (configuration not stated)	D1 antagonist -80.4 (no result: D3 antag)
COc1ccccc1C1Nc2ccccc2NC2=C1C(=O)CC(C)(C)C2 (configuration not stated)	none
